From PubChem BioAssay (EPA / NIEHS) come the findings set out here.

The structures appear in SMILES notation. “And” between values parts separate entries of the source, which are not always exact repeats. Equal values may be shown once. The source holds several records for some structures; these can differ, active in one and inactive in another. The source made the active and inactive calls. Rule for the calls: active = hit-call score of the fitted dose curve at least 0.9, where 1 is the maximum; inactive = score below 0.9.

Read-out in assay [1]: Interferon-inducible T-cell alpha chemoattractant (ITAC), CXCL11 (gene 6373)
The assay is described as follows: BSK_BE3C_ITAC: BioMAP Diversity Plus: BE3C Assay for Interferon-inducible T-cell alpha chemoattractant (ITAC) Biomarker Activity (AID 2284279). Particulars: primary human bronchial epithelial cells. The procedure, abridged:
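BE3C cells (human primary bronchial epithelium), 24 h compound exposure, I-TAC by ELISA, DMSO = negative control/baseline, positive fitting direction.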

Read-out in assay [2]: Interleukin-8 (IL8), CXCL8 (gene 3576)
The assay is described as follows: BSK_BE3C_IL8: BioMAP Diversity Plus: BE3C Assay for Interleukin-8 (IL8) Biomarker Activity (AID 2284280). The settings on record: primary human bronchial epithelial cells. The method, boiled down:
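ELISA read-out of IL-8 in human lung bronchial epithelial primary cell cultures, 24 h post-dosing; endpoint analysed as signal increase relative to DMSO baseline.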

Read-out in assay [3]: Epidermal growth factor receptor (EGFR), EGFR (gene 1956)
The assay is described as follows: BSK_BE3C_EGFR: BioMAP Diversity Plus: BE3C Assay for Epidermal growth factor receptor (EGFR) Biomarker Activity (AID 2284281). The settings on record: primary human bronchial epithelial cells. The procedure, abridged:
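Primary human lung bronchial epithelial cells; compound, 24 h; EGFR measured by ELISA; positive-direction fit vs DMSO baseline.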

Read-out in assay [4]: KRT18 (gene 3875)
The assay is described as follows: BSK_BE3C_Keratin818: BioMAP Diversity Plus: BE3C Assay for Keratin 818 Biomarker Activity (AID 2284282). The settings on record: primary human bronchial epithelial cells. The procedure, abridged: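 Primary human bronchial epithelial cells treated 24 h; Keratin 8/18 quantified by ELISA, fit relative to DMSO. Cytotoxicity tracked in parallel cultures by sulforhodamine B total-protein staining.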

Read-out in assay [5]: Matrix Metallopeptidase 9 (MMP9), MMP9 (gene 4318)
The assay is described as follows: BSK_BE3C_MMP9: BioMAP Diversity Plus: BE3C Assay for Matrix Metallopeptidase 9 (MMP9) Biomarker Activity (AID 2284283). Particulars: primary human bronchial epithelial cells. The method, boiled down:
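Human primary bronchial epithelial cells exposed 24 h to compound. MMP9 quantified by ELISA. SRB total-protein staining of parallel cultures assesses cytotoxicity. Positive-direction fit relative to DMSO.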

Read-out in assay [6]: Plasminogen activator inhibitor-1 (PAI1), SERPINE1 (gene 5054)
The assay is described as follows: BSK_CASM3C_PAI1: BioMAP Diversity Plus: CASM3C Assay for Plasminogen activator inhibitor-1 (PAI1) Biomarker Activity (AID 2284284).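 Note: PAI-1 protein level measured by ELISA 24 h after dosing.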 The settings on record: primary human coronary artery smooth muscle cells.

Read-out in assay [7]: Monocyte Chemoattractant Protein-1 (MCP1), CCL2 (gene 6347)
The assay is described as follows: BSK_hDFCGF_MCP1: BioMAP Diversity Plus: hDFCGF Assay for Monocyte Chemoattractant Protein-1 (MCP1) Biomarker Activity (AID 2284285). Particulars: primary human foreskin fibroblasts. The procedure, abridged:
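Human foreskin fibroblasts (hDFCGF system) were exposed to compound and secreted MCP-1 was measured by ELISA after 24 hours. Activity was fitted relative to DMSO. Cytotoxicity was checked by SRB total-protein staining in parallel cultures.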

Read-out in assay [8]: Vascular cell adhesion molecule 1 (VCAM1), VCAM1 (gene 7412)
The assay is described as follows: BSK_IMphg_VCAM1: BioMAP Diversity Plus: IMphg Assay for Vascular cell adhesion molecule 1 (VCAM1) Biomarker Activity (AID 2284286). Particulars: primary human endothelial cells with macrophages. The method, boiled down: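 Human venular endothelial cells co-cultured with macrophages; VCAM-1 quantified by ELISA 24 h after dosing, fitted in the positive direction against DMSO. Cytotoxicity was checked in parallel cultures by SRB total-protein staining (0.1% SRB after 10% TCA fixation, 560 nm).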

Read-out in assay [9]: Intercellular Adhesion Molecule 1 (ICAM1), ICAM1 (gene 3383)
The assay is described as follows: BSK_hDFCGF_ICAM1: BioMAP Diversity Plus: hDFCGF Assay for Intercellular Adhesion Molecule 1 (ICAM1) Biomarker Activity (AID 2284287). The settings on record: primary human foreskin fibroblasts. The procedure, abridged:
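Primary human foreskin fibroblasts (hDFCGF system) dosed with chemical; ICAM-1 quantified by ELISA at 24 h relative to DMSO. Parallel SRB total-protein staining to assess overt cytotoxicity.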

Read-out in assay [10]: CD40, CD40 (gene 958)
The assay is described as follows: BSK_IMphg_CD40: BioMAP Diversity Plus: IMphg Assay for CD40 Biomarker Activity (AID 2284288). The settings on record: primary human endothelial cells with macrophages. The procedure, abridged: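 Venular endothelial cells co-cultured with macrophages (human primary), CD40 measured by ELISA 24 h after dosing. Positive-direction fit vs DMSO baseline; cytotoxicity tracked by SRB total-protein staining in parallel cultures.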

Read-out in assay [11]: TIMP metallopeptidase inhibitor 2 (TIMP2), TIMP2 (gene 7077)
The assay is described as follows: BSK_hDFCGF_TIMP2: BioMAP Diversity Plus: hDFCGF Assay for TIMP metallopeptidase inhibitor 2 (TIMP2) Biomarker Activity (AID 2284289). The settings on record: primary human foreskin fibroblasts. The method, boiled down:
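Primary human foreskin fibroblasts in the hDFCGF system, dosed for 24 h; TIMP-2 level measured by ELISA, fitted in the positive direction against DMSO; cytotoxicity checked in parallel by sulforhodamine B total protein staining.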

Read-out in assay [12]: Interleukin-1 alpha (IL1a), IL1A (gene 3552)
The assay is described as follows: BSK_IMphg_IL1a: BioMAP Diversity Plus: IMphg Assay for Interleukin-1 alpha (IL1a) Biomarker Activity (AID 2284290). The settings on record: primary human endothelial cells with macrophages. The procedure, abridged:
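Human venular endothelial cells co-cultured with macrophages, IMphg system. IL-1α is measured by ELISA 24 h after dosing and fitted in the positive direction against DMSO. Cytotoxicity is assessed by SRB staining of parallel cultures.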

Read-out in assay [13]: E-selectin (Homo sapiens) (UniProt P16581)
The assay is described as follows: BSK_IMphg_ESelectin: BioMAP Diversity Plus: IMphg Assay for Eselectin Biomarker Activity (AID 2284291). The settings on record: primary human endothelial cells with macrophages. The method, boiled down: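 Human venular endothelial cell–macrophage co-culture, E-selectin measured by ELISA 24 h after chemical dosing. Signal fitted in the positive direction against DMSO as negative control and baseline.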

A short description of assay [14]: BSK_IMphg_SRB: Viability Assessment in the BioMAP Diversity Plus: IMphg Assay (AID 2284292).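 Note: measured one day after compound addition.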 Particulars: primary human endothelial cells with macrophages. The procedure, abridged:
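Human venular endothelial cells with macrophages, 24 h after chemical dosing; total protein by 0.1% SRB staining after 10% TCA fixation, read at 560 nm. Positive-direction fitting versus DMSO baseline.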

Read-out in assay [15]: Macrophage colony-stimulating factor (MCSF), CSF1 (gene 1435)
The assay is described as follows: BSK_IMphg_MCSF: BioMAP Diversity Plus: IMphg Assay for Macrophage colony-stimulating factor (MCSF) Biomarker Activity (AID 2284293). Particulars: primary human endothelial cells with macrophages. The method, boiled down: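 Co-culture of human venular endothelial cells and macrophages, 24 hours of chemical exposure. M-CSF quantified by ELISA, with parallel SRB total-protein staining for cytotoxicity; activity fitted relative to DMSO.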

Read-out in assay [16]: Interleukin-10 (IL10), IL10 (gene 3586)
The assay is described as follows: BSK_IMphg_IL10: BioMAP Diversity Plus: IMphg Assay for Interleukin-10 (IL10) Biomarker Activity (AID 2284294). The settings on record: primary human endothelial cells with macrophages. The procedure, abridged: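 Human venular endothelial cells cocultured with macrophages, dosed 24 h; IL-10 measured by ELISA, activity relative to DMSO. Cytotoxicity assessed in parallel cultures by sulforhodamine B total-protein staining.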

Assay [17] can be described thus: BSK_IMphg_SRB.Mphg: Macrophage Viability Assessment in the BioMAP Diversity Plus: IMphg Assay (AID 2284295). Particulars: primary human endothelial cells with macrophages. The procedure, abridged: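 Venular endothelial cells co-cultured with macrophages, read 24 h after dosing. Total protein measured by 0.1% SRB staining after 10% TCA fixation, absorbance at 560 nm. Fitted in positive direction against DMSO baseline.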

Read-out in assay [18]: Thrombomodulin, THBD (gene 7056)
The assay is described as follows: BSK_LPS_Thrombomodulin: BioMAP Diversity Plus: LPS Assay for Thrombomodulin Biomarker Activity (AID 2284296). The settings on record: primary human HUVEC with PBMC. The procedure, abridged: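 Human umbilical vein endothelial cells co-cultured with PBMC and stimulated with LPS; cell-surface thrombomodulin measured by ELISA 24 hours after compound. Gain or loss versus DMSO; cytotoxicity checked by SRB staining in parallel cultures.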

The nature of assay [19]: IUF_NPC2c_oligodendrocyte_migration_120hr: Leibniz Research Institute for Environmental Medicine (IUF) 120-hour Neural Progenitor Cell Migration Assay for Oligodendrocyte Migration (NPC2c) (AID 2284297).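 Note: O4-positive oligodendrocyte migration distance divided by radial glia migration distance.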 The method, boiled down: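 Human fetal neural progenitor spheres (0.3 mm) are plated on poly-D-lysine/laminin in N2 differentiation medium and exposed for 120 h, with half-medium renewal at day 3. Oligodendrocyte (O4+) migration distance comes from ICC imaging, normalised to radial glia migration.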

Assay [20] in a line: IUF_NPC2a_radial_glia_migration_120hr: Leibniz Research Institute for Environmental Medicine (IUF) 120-hour Neural Progenitor Cell Migration Assay for Radial Glia Migration (NPC2a) (AID 2284298). The method, boiled down: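 Human fetal-cortex neural progenitor spheres (0.3 mm) plated on poly-D-lysine/laminin in N2 differentiation medium, exposed 120 h at 37C with half-medium renewal at day 3. Radial glia migration distance (um) measured from Hoechst-stained nuclei images; DMSO baseline.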

E-selectin (Homo sapiens), sequence (P16581 whole entry, looked up): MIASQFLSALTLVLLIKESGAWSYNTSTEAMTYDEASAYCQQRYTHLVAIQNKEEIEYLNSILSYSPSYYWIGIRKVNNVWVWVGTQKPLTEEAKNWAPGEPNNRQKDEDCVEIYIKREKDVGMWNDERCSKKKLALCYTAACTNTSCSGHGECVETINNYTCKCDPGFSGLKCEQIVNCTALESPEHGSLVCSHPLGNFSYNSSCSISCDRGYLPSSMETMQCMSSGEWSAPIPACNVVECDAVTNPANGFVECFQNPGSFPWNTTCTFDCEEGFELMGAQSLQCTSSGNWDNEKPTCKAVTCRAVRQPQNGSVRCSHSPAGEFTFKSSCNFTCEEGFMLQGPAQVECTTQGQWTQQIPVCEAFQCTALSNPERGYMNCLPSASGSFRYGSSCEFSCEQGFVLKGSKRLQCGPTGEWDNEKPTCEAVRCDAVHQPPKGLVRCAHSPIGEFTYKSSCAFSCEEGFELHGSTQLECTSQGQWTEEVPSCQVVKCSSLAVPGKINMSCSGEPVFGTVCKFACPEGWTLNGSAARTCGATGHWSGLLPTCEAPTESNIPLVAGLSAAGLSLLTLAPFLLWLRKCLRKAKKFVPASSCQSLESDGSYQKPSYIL

Turning to `NS(=O)(=O)C(F)(F)C(F)(F)C(F)(F)C(F)(F)C(F)(F)C(F)(F)C(F)(F)C(F)(F)F`, the AC50 – broadly, the concentration at which the activity in the assay is half-maximal – in assay [1] was 43.2 µM (active) and 36.9 µM (active); in assay [2], 24.3 µM (active) and 11.4 µM (active); in assay [3] it was 25.1 µM (active) and 38 µM (active); in assay [4], 46.9 µM (active) and 48 µM (active); in assay [5] it was 30 µM (active); in [7], 21.7 µM (active) and 17.3 µM (active). Also, the AC50 in assay [8] is 47.3 µM (active) and 56.6 µM (active); in assay [9], 12.1 µM (active) and 15.7 µM (active); in assay [10], 31.8 µM (active) and 25.7 µM (active); in [11], 53.9 µM (active) and 52.3 µM (active); in [12], 53.6 µM (active) and 52.9 µM (active); in assay [13], 39.9 µM (active) and 30 µM (active). Further, the concentration at half-maximal activity (AC50) in [14] was 51 µM (active) and 48.3 µM (active); in assay [15], 30 µM (active); in assay [16] it was 48.2 µM (active) and 47.2 µM (active); in assay [17] it was 43.4 µM (active) and 48.1 µM (active); in [18], 14.5 µM (active). The outcome in [6], in assay [15] and in assay [18] was inactive.
On to `CCOP(=S)(OCC)SCSC(C)(C)C`, for which the outcome in assay [19] and in assay [20] was inactive.
With `O=C(O)C(F)(F)C(F)(F)C(F)(F)C(F)(F)C(F)(F)C(F)(F)C(F)(F)C(F)(F)C(F)(F)F`, the AC50 was 12.8 µM (active) and 13.7 µM (active) in assay [1]; 10.1 µM (active) and 14.2 µM (active) in [2]; 7.27 µM (active) in [3]; 14.5 µM (active) in assay [4]; 15.1 µM (active) and 17.4 µM (active) in [5]; 56.1 µM (active) and 56.6 µM (active) in [7]. The concentration at half-maximal activity (AC50) in assay [8] was 54.8 µM (active) and 26.9 µM (active); in assay [9], 49.8 µM (active) and 49 µM (active); in [10] it was 45.9 µM (active) and 42.3 µM (active); in assay [11], 11.2 µM (active) and 19.7 µM (active); in assay [13], 47.6 µM (active) and 50.2 µM (active); in assay [14], 53.8 µM (active) and 46.6 µM (active). The AC50 in assay [16] was 49.6 µM (active) and 45.5 µM (active); in [17] it was 44.9 µM (active) and 46.2 µM (active); in assay [18], 51.4 µM (active) and 54.9 µM (active). The result in [3], in assay [4], in [6], in [12] and in [15] was inactive.
Take `O=S(=O)(O)C(F)(F)C(F)(F)C(F)(F)C(F)(F)F`: the outcome in assay [1], in assay [2], in [3], in assay [4], in assay [5] and in assay [6] was inactive. In addition, the result in [7], in assay [8], in [9], in assay [10], in [11] and in assay [12] was inactive. Moreover, the result in [13], in assay [14], in [15], in assay [16], in [17] and in assay [18] was inactive. Moreover, the compound was classed as inactive in assay [19] and in [20].
